Measured values from PubChem BioAssay AID686978 (National Center for Advancing Translational Sciences (NCATS), 2013).
About 64,000 (15%) of roughly 420,000 compounds were called active. Another 27% or so got no clear call; they are omitted. The call rests on the fitted dose curve; in most records, active means well fitted inhibition curve with a large enough effect; inconclusive means small, poorly fitted or top-dose-only effect; inactive means flat fitted curve, though single readings scatter. These entries were drawn from the full list.

Assay: qHTS for Inhibitors of human tyrosyl-DNA phosphodiesterase 1 (TDP1): qHTS in cells in absence of CPT; further: nearly all actives have a fitted effect of over 55% in size
Details: DT40 Tdp1-/- hTDP1 cells, no CPT, ATP luminescence, 48 h; activity change, negative = growth inhibition: at 46.2 µM (top of the series)
Summary of the method: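 DT40 Tdp1-/-;hTDP1 cells, no CPT (DMSO vehicle only), 400 cells/well; compounds pin-transferred; ≥48 hr, 37 °C; CellTiter-Glo 30 min RT dark, luminescence read.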
On the % scale 0 is the no-effect control and ±100 the full control effect; potency means the concentration at half of the fitted maximal effect.

SMILES | Potency | activity change, negative = growth inhibition
Cc1cc(NS(=O)(=O)c2ccc(NC(=O)C(C)Oc3cccc(C)c3C)cc2)nc(C)n1 (centres undefined) | – | 1.7% (inactive)
c1ccc2c(c1)CCc1snnc1-2 | – | 10.7% (inactive)
Cc1ccccc1OCc1ccc(-c2nc(C#N)c(N3CCCCC3)o2)o1 | 23.1 µM (active) | –
Cc1ccc(-c2nn(-c3ccccc3)cc2CN(Cc2ccccc2)C(=O)CCC(=O)O)o1 | – | -5.97% (inactive)
CCOC(=O)c1ccccc1CN1C(=O)c2ccccc2S1(=O)=O | – | -23.2% (inactive)
Cc1cc(C)cc(C(=O)NCC(=O)OCC(=O)N2CCCCC2)c1 | – | 0.237% (inactive)
COc1cc(OC)cc(-c2c(C#Cc3ccsc3)c3cc(-c4ccc(SC)cc4)ccc3n2C)c1 | – | -1.65% (inactive)
Cc1csc(=NC(=O)c2ccccc2)n1CCO | – | -16.2% (inactive)
CCOc1ccc(-c2nnc(-c3ccco3)o2)cc1 | inactive | –
COc1ccc(C(=O)N(C)Cc2ccc(OC)c(OC)c2OC)cc1S(=O)(=O)N1CCOCC1 | – | 21.5% (inactive)
COc1nc(N(C)C)nc(N2CC(=O)N(CCNS(=O)(=O)c3ccc(C)cc3)C2=N)n1 | – | -15.3% (inactive)
COc1ccc(CCNc2nc3c(-c4cccc(F)c4)nnn3c3ccccc23)cc1OC | – | -25.8% (inactive)
COc1cc(N2C(=O)CC3(CCCC3)CC2=O)cc(OC)c1OC | – | 2.17% (inactive)
COc1ccc2oc(C(=O)OCC(=O)N(CC(C)C)c3c(N)n(Cc4ccccc4)c(=O)[nH]c3=O)c(C)c2c1 | 16.4 µM (active) | –
COCCNC(=O)C1CCN(C(=O)C2CC(=O)N(c3ccc(C)cc3)C2)CC1 (centres undefined) | – | -29.2% (inactive)
C=CCn1c(COc2cccc3cccnc23)nnc1SCC(=O)OC | – | 1.72% (inactive)
O=S1(=O)CC/C(=N\Nc2ccc(F)cc2)c2ccsc21 | – | -24.8% (inactive)
Cc1cc2c(cc1C)N(Cc1ccccc1)C1=NCCCN12 | 13 µM (active) | –
O=c1oc2ccccc2cc1-c1csc(Nc2ccc(O)cc2)n1 | 8.2 µM (active) | –
O=C(C[C@H]1CC[C@@H](NC(=O)c2ccncc2)[C@@H](CO)O1)NCC1CC1 | – | -1.98% (inactive)
COC(=O)c1cccc(NC(=O)CN2CCC(NC(=O)c3cc(OC)c(OC)c(OC)c3)CC2)c1 | 16.4 µM (active) | –
Cc1cc(=O)oc2cc(OC(C)C(=O)NCCc3ccc(S(N)(=O)=O)cc3)ccc12 (centres undefined) | – | 15.8% (inactive)
Cc1csc2ncc(C(=O)N(Cc3ccccc3)c3ccccn3)c(=O)n12 | – | -24.4% (inactive)
O=C(O)C1CCCN1c1nc(Cl)ccc1[N+](=O)[O-] (centres undefined) | – | -3.67% (inactive)
COc1ccc(-c2nn3c(-c4ccc(OC)cc4)nnc3c3ccccc23)cc1 | – | 1.41% (inactive)
COc1ccc(N2CCN(C(=O)c3c(C)oc4nc(C)nc(N5CCCC5)c34)CC2)cc1 | – | -22.7% (inactive)
CCCCCCSc1ccc([C@@H]2[C@@H]3C(=O)N(CC)C(=O)[C@@H]3[C@]3(C(=O)OC)CCCCN23)cc1OC | 25.9 µM (active) | –

SMILES | Potency | activity change, negative = growth inhibition
Cn1c(C(=O)NCCc2ccsc2)cc2c(=O)n(C)c3ccccc3c21 | 16.4 µM (active) | –
CN(CC(=O)NCCc1ccc(S(N)(=O)=O)cc1)CC(=O)Nc1ccc(F)c(F)c1F | – | -17.4% (inactive)
CCn1c2ccccc2c2nnc(SCC(=O)O)nc21 | – | -19.8% (inactive)
C=CCC[C@H](CCCCC)OC(=O)/C=C/[C@H](O)[C@@H](O)C[C@@H](O)CC=C | 14.6 µM (active) | –
CC(C)(C)NC(=O)C(c1ccco1)N(Cc1ccc2c(c1)OCO2)C(=O)Cn1nnc2ccccc21 (centres undefined) | – | -25.3% (inactive)
COC(=O)c1ccc2c(=O)n(CCN3CCOCC3)c(SCC(=O)Nc3cccc(OC)c3)nc2c1 | – | 0.614% (inactive)
CC(C)c1ccc(C2C(C(=O)c3ccco3)=C(O)C(=O)N2CC2CCCO2)cc1 (centres undefined) | – | -77.9% (active)
COc1ccc(-c2cc(C(=O)NCCCn3ccnc3)no2)cc1 | – | -20.9% (inactive)
C=CC1=C(C(=O)O)N2C(=O)[C@@H](NC(=O)/C(=N/OCC(=O)O)c3csc(N)n3)[C@H]2SC1 | – | -3.69% (inactive)
c1ccc(CNc2ncnc3[nH]ncc23)cc1 | 23.1 µM (active) | –
COCCN1C=C2C(=O)C(C)(OC(=O)C3CCCC3)C(=O)C=C2C=C1c1ccsc1 (centres undefined) | – | -8.49% (inactive)
CC(=O)c1c(C)[nH]c(C(=O)COc2ccc3c(C)cc(=O)oc3c2)c1C | 20.6 µM (active) | –
Cc1ccc(NC(=O)CSc2nn3c(=O)c(C)nnc3s2)cc1Cl | – | -11.4% (inactive)
CN1OC[C@@H]2CN(C(=O)C(C)(C)C)[C@H](c3ccc(-n4ccnc4)cc3)C[C@@H]21 | – | 0.376% (inactive)
O=S1(=O)CCN2C(=N1)SC1=C2CCN(Cc2ccccc2)C1 | – | -16% (inactive)
Nc1ncnc2c1ncn2[C@@H]1O[C@H](C(=O)N2CCCN(Cc3ccccc3F)CC2)[C@@H](O)[C@H]1O | – | -25.2% (inactive)
O=C(Nc1ccccc1)OCc1cn(-c2ccc(Cl)cc2)nn1 | – | -27.2% (inactive)
CCc1nnc(NC(=O)CCC(=O)NCc2ccccc2OC)s1 | – | 5.54% (inactive)
Cc1ccc(C)c(N2CCN(CCCNC(=O)Nc3ccc(Cl)cc3)CC2)c1 | 6.51 µM (active) | –
O=C(COC(=O)c1cccs1)Nc1ccccc1Cl | – | -5.92% (inactive)
CNC(=O)C[C@H]1C(=O)N(Cc2ccccc2)C[C@@H]1CSC | – | -20.5% (inactive)
O=C(COc1ccc(F)cc1)N(CC1=CCS(=O)(=O)C1)c1ccccc1 | – | -26.4% (inactive)
COCCCNC(=O)c1c(F)c(F)c(F)c(F)c1F | – | 12.3% (inactive)
CC(=O)c1cccc(NC(=O)Nc2ccc(C)cc2)c1 | – | -22.1% (inactive)
CC1=C(C(=O)N2CCOCC2)CC(CC(=O)NCc2cccc3ccccc23)C(=O)N1CCC1=CCCCC1 (centres undefined) | – | -28.7% (inactive)
CC1=NN(C(=O)CCCc2ccccc2)C(O)(C(F)(F)F)C1 (centres undefined) | – | 0.642% (inactive)
Cc1noc(C)c1C(=O)NC(C)c1ccc2c(c1)OCO2 (centres undefined) | – | -10.6% (inactive)

SMILES | Potency | activity change, negative = growth inhibition
Cn1c(CC(=O)Nc2ccc(F)cc2)nnc1SCC(=O)NC1CCCCC1 | – | 10.3% (inactive)
CCCSc1ncc(Cl)c(C(=O)Nc2c(C(=O)Nc3ccccc3)oc3ccccc23)n1 | – | -8.39% (inactive)
CSc1ccc(CCNC(=O)c2cnn(-c3ccccc3)c2-n2cccc2)cc1 | 14.6 µM (active) | –
O=C(NCCc1ccc(F)cc1)c1n[nH]c2ccccc12 | – | -12.6% (inactive)
COc1cc(C(=O)N2CCOCC2)cc(OC)c1OC | inactive | –
COc1ccc(-c2c(C)c3ccc(O)c(CN4CCN(C)CC4)c3oc2=O)cc1OC | – | 0.717% (inactive)
CCOC(=O)c1c(N)sc(C(C)=O)c1C | – | -22.8% (inactive)
Nc1nc2c(ncn2[C@@H]2O[C@H](CNCc3ccc(OCCCN4CCOCC4)cc3)[C@@H](O)[C@H]2O)c(=O)[nH]1 | – | -1.01% (inactive)
COC(=O)Cn1c(=NC(=O)c2cc(OC)c(OC)c(OC)c2)sc2cc(OC)ccc21 | – | -24.5% (inactive)
O=[N+]([O-])/C=C1\CCCCCN1 | – | -11.2% (inactive)
Cc1cccc(NS(=O)(=O)c2ccc([N+](=O)[O-])cc2)n1 | – | -3.46% (inactive)
Cc1[nH]n(C)c(=O)c1C(=O)c1c(-c2c(Cl)cccc2Cl)noc1C | – | -8.02% (inactive)
Cc1cc(C)c(OCCN2CC(C)OC(C)C2)c(Br)c1 (centres undefined) | 16.4 µM (active) | –
O=c1c(-c2cc(F)cc(F)c2)nc2cnc(Oc3ccccc3)nc2n1C[C@H]1CCCO1 | – | -3.79% (inactive)
CCN(CC)S(=O)(=O)c1ccc(N2CCOCC2)c(NC(=O)C2COc3ccccc3O2)c1 (centres undefined) | 16.4 µM (active) | –
CCc1ccc(CN(Cc2ccco2)C(=O)c2ccccc2Cl)cc1 | 20.6 µM (active) | –
Cc1cc(C)cc(C(=O)NCCN2CCOCC2)c1 | – | -4.83% (inactive)
C/C(=N\NS(=O)(=O)c1ccc(Br)cc1)c1cccs1 | – | -15.2% (inactive)
Fc1ccc(COc2cccc(-c3n[nH]c(=S)o3)c2)cc1 | – | 1.3% (inactive)
O=C(CSC1=NCCS1)Nc1nc(-c2ccccc2)cs1 | inactive | –
Cc1cnc(-n2ncc(C(=O)N3CCN(C(C)C)CC3)c2-c2ccco2)nc1-c1ccc(F)cc1 | – | -15.8% (inactive)
CCOC(=O)[C@H]1[C@H]2COc3ccc(Br)cc3[C@@H]2N2C(=O)CN(C)C(=O)[C@@]12C | – | -2.51% (inactive)
COc1ccc2oc(=O)c(C(=O)O)cc2c1 | – | -17.5% (inactive)
CCCc1nc2scc(-c3ccc(C)cc3)c2c(=O)n1N | 18.4 µM (active) | –
O=S1(=O)CCN(Cc2ccccc2)CC1 | – | 2.2% (inactive)
